The values that follow come from PubChem BioAssay (NCI).

About 83,000 compounds went through this panel and 20% of them were active in at least one assay; those are over-represented in the sample as a whole.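 How to read the values: 0–100, growth inhibition (40 = 60% inhibited); 0, no net growth; -100 to 0, cell death (-40 = 40% of starting cells died; -100 = all dead).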 Unmarked numbers belong to inactive results. The source made the active and inactive calls. The calls were made as follows: active = growth percent below 10; inactive = the rest.

In the first test the test system is HCT-116 colon. Put plainly: NCI-60 one-dose screen, 48 h (100 = growth as untreated, 0 = no growth, -100 = all killed). The note with it: 10 µM unless noted.
For the compound `CCSc1nnc(Nc2ccc(C(C)C)cc2)s1`, the growth is 72.3%.

On to `O=C(Cc1c(F)cccc1Cl)Nc1ccc(S(=O)(=O)Nc2ncccn2)cc1`, for which the growth is 102%.

Consider `CC1(C)OC2COC3(C(=O)O)OC(C)(C)OC3C2O1` (stereo not drawn), for which the growth was 114%.

For the compound `COc1cc(-n2nc(C(=O)Nc3ccc(C(=O)O)cc3)nc2-c2ccccc2)cc(OC)c1OC`, the growth is 91.7%.

Turning to `CN1CCN(CCCOc2ccc3nc(Nc4ccc(C(F)(F)F)c(Cl)c4)ccc3c2)CC1`, the growth is 0.975% (active).

Take `COc1ccc(S(=O)(=O)NCCNc2nccc(-c3c(-c4ccccc4)nc4sccn34)n2)cc1`: the growth was 9.81% (active).

Regarding `O=c1[nH]c(-c2cn(-c3ccc(Cl)cc3)nn2)nc2ccccc12`, the growth was 52%.

In the case of `COc1ccc(S(=O)(=O)Nc2cc(/C=C\c3cc(OC)c(OC)c(OC)c3)cc(OC)c2OC)cc1OC`, the growth was 15.6%.

Take `COc1ccc(-c2nc3sccn3c2-c2ccnc(NCCNS(=O)(=O)c3ccc(C(F)(F)F)cc3)n2)cc1`: the growth is 10%.

On to `CCN(CC)CCSc1c2ccc(Cl)cc2nc2ccc(OC)cc12`, for which the growth was 50.3%.

Regarding `COc1ncc(-c2ccc3ncnc(Nc4cccc(Cl)c4)c3c2)cc1NS(=O)(=O)CCN1CCOCC1`, the growth is 29.7%.

As for `O=c1[nH]c(CN2CCN(c3ccccc3F)CC2)nc2sc3c(c12)CCC3`, the growth is 105%.

Regarding `O=C(Nc1cccc(Cl)c1)c1cc([N+](=O)[O-])ccc1O`, the growth is 45.9%.

Consider `Cc1cc(N/C=c2\sc3ncnn3c2=O)no1`, for which the growth is 95.1%.

For `c1ccc2c(c1)Oc1ccccc1C2C1c2ccccc2Oc2ccccc21`, the growth was 84.2%.

With `CC(C)CCN(CCCNc1c2c(nc3ccccc13)CCCC2)CCC(C)C`, the growth is 63.7%.

As to `COc1cc(/C=C/C(=O)c2ccccc2O)ccc1OCCCOc1cc2c(cc1OC)C(=O)N1CCC[C@H]1C=N2`, the growth was 2.66% (active).

Take `O=C1NC(Cc2c[nH]c3ccccc23)C(=O)N1Cc1ccc(Cl)cc1` (stereo not drawn): the growth was 93.4%.

With `COc1ccc(C2CC(c3cccs3)=NN2c2ccc(S(=O)(=O)NC(=O)NCc3cccc(OC)c3)cc2)cc1` (stereo not drawn), the growth was 98.8%.

Consider `CCOC(=O)C1=C(CSC(=S)N(C2CCCCC2)C2CCCCC2)N(C)C(=O)NC1c1ccccc1` (stereo not drawn), for which the growth was 26.2%.

For the compound `COc1cccc2nc(Nc3ccc(NC(=O)c4ccc5ncccc5c4)cc3)ccc12`, the growth was 84.5%.

For the compound `Cc1cc(NC(=O)COC(=O)c2sc3cc(F)ccc3c2Cl)no1`, the growth was 103%.

For the compound `CC/C=C\C[C@H](O)C/C=C1/C(=O)C(Cl)=C[C@@H]1C/C=C\CCCC(=O)O`, the growth is -88.6% (active).

With `O=Nc1c(-c2c(O)[nH]c3ccc([N+](=O)[O-])cc23)[nH]c2ccc(O)cc12`, the growth was 2.29% (active).

`O=C(Nc1ccc(F)cc1)c1cc([N+](=O)[O-])ccc1O`: the growth is 66.8%.

On to `Cc1ccc(S(=O)(=O)OCC(=O)Nc2ccc(C(=O)O)c(O)c2)cc1`, for which the growth is 96.2%.

Consider `Cc1cc(C)c(NC(=O)c2sc3nc4c(cc3c2N)CN(Cc2ccccc2)CC4)c(C)c1`, for which the growth is 22.6%.

For the compound `COc1ccc(-c2nnc(COc3ccc(NS(=O)(=O)c4ccc(OC)cc4)cc3F)o2)cc1`, the growth was 67.2%.

For `Cc1ccc2nc(-c3c(CCCO)noc3N)[nH]c(=O)c2c1`, the growth is 102%.

With `O=[N+]([O-])c1ccc(S(=O)(=O)N2CCN(c3ccnc4cc(Cl)ccc34)CC2)c([N+](=O)[O-])c1`, the growth is 77.5%.

Take `CCN(Cc1ccc(CN(CC)C(=O)C(Cl)(Cl)Cl)cc1)C(=O)C(Cl)(Cl)Cl`: the growth is 56.4%.

`COc1ccc(Cn2cc(COc3cc(/C=C/C(=O)c4cc(OC)c(OC)c(OC)c4)ccc3OC)nn2)cc1`: the growth was 17.9%.

Take `N#CC1=C(N)n2nc(-c3ccncc3)nc2NC1c1cccc2ccccc12` (stereo not drawn): the growth is 87.9%.

As to `COc1ccc(/C=C/C(=O)c2ccc(B(O)O)cc2)cc1O`, the growth was 1.46% (active).

Regarding `Nc1nc(-c2ccccc2)cs1`, the growth was 94.8%.

With `NS(=O)(=O)c1ccc(NCC(=O)Nc2ccc(-c3nc4ccccc4s3)cc2)cc1`, the growth was 25.1%.

In the case of `COc1cc(Br)c(OC)cc1Br`, the growth is 91.5%.

Consider `COc1cc(NS(C)(=O)=O)ccc1Nc1c2ccc([N+](=O)[O-])cc2nc2c(C)cccc12`, for which the growth was 22.9%.

Take `O=C(Nc1ccc(I)cc1)c1cccc([N+](=O)[O-])c1O`: the growth is 8.14% (active).

Another test deals with HCC-2998 colon. Described as above. The note with it: 10 µM unless noted.
Take `CCSc1nnc(Nc2ccc(C(C)C)cc2)s1`: the growth was 92.7%.

For the compound `O=C(Cc1c(F)cccc1Cl)Nc1ccc(S(=O)(=O)Nc2ncccn2)cc1`, the growth was 97.3%.

In the case of `CC1(C)OC2COC3(C(=O)O)OC(C)(C)OC3C2O1` (stereo not drawn), the growth was 97.6%.

Take `COc1cc(-n2nc(C(=O)Nc3ccc(C(=O)O)cc3)nc2-c2ccccc2)cc(OC)c1OC`: the growth is 97.9%.

As to `CN1CCN(CCCOc2ccc3nc(Nc4ccc(C(F)(F)F)c(Cl)c4)ccc3c2)CC1`, the growth is -71.1% (active).

Regarding `COc1ccc(S(=O)(=O)NCCNc2nccc(-c3c(-c4ccccc4)nc4sccn34)n2)cc1`, the growth was 60.7%.

Turning to `O=c1[nH]c(-c2cn(-c3ccc(Cl)cc3)nn2)nc2ccccc12`, the growth is 90%.

As to `COc1ccc(S(=O)(=O)Nc2cc(/C=C\c3cc(OC)c(OC)c(OC)c3)cc(OC)c2OC)cc1OC`, the growth is 21.1%.

With `COc1ccc(-c2nc3sccn3c2-c2ccnc(NCCNS(=O)(=O)c3ccc(C(F)(F)F)cc3)n2)cc1`, the growth is 23.7%.

Turning to `CCN(CC)CCSc1c2ccc(Cl)cc2nc2ccc(OC)cc12`, the growth is 97.3%.

Regarding `COc1ncc(-c2ccc3ncnc(Nc4cccc(Cl)c4)c3c2)cc1NS(=O)(=O)CCN1CCOCC1`, the growth was 18.9%.

For the compound `O=c1[nH]c(CN2CCN(c3ccccc3F)CC2)nc2sc3c(c12)CCC3`, the growth was 117%.

As for `O=C(Nc1cccc(Cl)c1)c1cc([N+](=O)[O-])ccc1O`, the growth was 29.2%.

Consider `Cc1cc(N/C=c2\sc3ncnn3c2=O)no1`, for which the growth was 96.9%.

`c1ccc2c(c1)Oc1ccccc1C2C1c2ccccc2Oc2ccccc21`: the growth was 99.9%.

As for `CC(C)CCN(CCCNc1c2c(nc3ccccc13)CCCC2)CCC(C)C`, the growth was 69.7%.

With `COc1cc(/C=C/C(=O)c2ccccc2O)ccc1OCCCOc1cc2c(cc1OC)C(=O)N1CCC[C@H]1C=N2`, the growth was -16.7% (active).

As for `O=C1NC(Cc2c[nH]c3ccccc23)C(=O)N1Cc1ccc(Cl)cc1` (stereo not drawn), the growth was 131%.

On to `COc1ccc(C2CC(c3cccs3)=NN2c2ccc(S(=O)(=O)NC(=O)NCc3cccc(OC)c3)cc2)cc1` (stereo not drawn), for which the growth was 111%.

On to `CCOC(=O)C1=C(CSC(=S)N(C2CCCCC2)C2CCCCC2)N(C)C(=O)NC1c1ccccc1` (stereo not drawn), for which the growth was 71.9%.

With `COc1cccc2nc(Nc3ccc(NC(=O)c4ccc5ncccc5c4)cc3)ccc12`, the growth is 96.4%.

As for `Cc1cc(NC(=O)COC(=O)c2sc3cc(F)ccc3c2Cl)no1`, the growth was 112%.

Take `CC/C=C\C[C@H](O)C/C=C1/C(=O)C(Cl)=C[C@@H]1C/C=C\CCCC(=O)O`: the growth is 76.4%.

For `O=Nc1c(-c2c(O)[nH]c3ccc([N+](=O)[O-])cc23)[nH]c2ccc(O)cc12`, the growth is 8.93% (active).

For the compound `O=C(Nc1ccc(F)cc1)c1cc([N+](=O)[O-])ccc1O`, the growth was 63.9%.

On to `Cc1ccc(S(=O)(=O)OCC(=O)Nc2ccc(C(=O)O)c(O)c2)cc1`, for which the growth was 87.6%.

As to `Cc1cc(C)c(NC(=O)c2sc3nc4c(cc3c2N)CN(Cc2ccccc2)CC4)c(C)c1`, the growth is 62.3%.

Consider `COc1ccc(-c2nnc(COc3ccc(NS(=O)(=O)c4ccc(OC)cc4)cc3F)o2)cc1`, for which the growth was 93.1%.

On to `Cc1ccc2nc(-c3c(CCCO)noc3N)[nH]c(=O)c2c1`, for which the growth is 128%.

As for `O=[N+]([O-])c1ccc(S(=O)(=O)N2CCN(c3ccnc4cc(Cl)ccc34)CC2)c([N+](=O)[O-])c1`, the growth was 106%.

Consider `CCN(Cc1ccc(CN(CC)C(=O)C(Cl)(Cl)Cl)cc1)C(=O)C(Cl)(Cl)Cl`, for which the growth is 92.4%.

Regarding `COc1ccc(Cn2cc(COc3cc(/C=C/C(=O)c4cc(OC)c(OC)c(OC)c4)ccc3OC)nn2)cc1`, the growth was 110%.

For `N#CC1=C(N)n2nc(-c3ccncc3)nc2NC1c1cccc2ccccc12` (stereo not drawn), the growth was 105%.

Regarding `COc1ccc(/C=C/C(=O)c2ccc(B(O)O)cc2)cc1O`, the growth is 49.8%.

Take `Nc1nc(-c2ccccc2)cs1`: the growth is 104%.

Take `NS(=O)(=O)c1ccc(NCC(=O)Nc2ccc(-c3nc4ccccc4s3)cc2)cc1`: the growth is 87.6%.

In the case of `COc1cc(Br)c(OC)cc1Br`, the growth is 99.6%.

For `COc1cc(NS(C)(=O)=O)ccc1Nc1c2ccc([N+](=O)[O-])cc2nc2c(C)cccc12`, the growth is -1.86% (active).

For `O=C(Nc1ccc(I)cc1)c1cccc([N+](=O)[O-])c1O`, the growth was 19.9%.
